Active and inactive are the calls of the source. The calls were made as follows: active = hit-call score of the fitted dose curve at least 0.9, where 1 is the maximum; inactive = score below 0.9.
Experiment: APR_HepG2_NuclearSize_1hr: Apredica 1-hour HepG2 Assay for Nuclear Size (AID 2282670)
Details: high-content imaging, actives raise or lower the signal
Procedure: APR_HepG2_1hr is a cell-based, multiplexed-readout assay that uses HepG2, a human liver cell line, with measurements taken at 1 hour after chemical dosing in a 384-well plate.APR_HepG2_NuclearSize_1hr is one of 10 assay component(s) measured or calculated from the APR_HepG2_1hr assay. It is designed to make measurements of cell phenotype, a form of morphology reporter, as detected with fluorescence intensity signals by HCS Fluorescent Imaging technology.Data from the assay component APR_HepG2_NuclearSize_1hr was analyzed into 1 assay endpoint. This assay endpoint, APR_HepG2_NuclearSize_1hr, was analyzed with bidirectional fitting relative to DMSO as the negative control and baseline of activity. Using a type of morphology reporter, measures of all nuclear dna for gain or loss-of-signal activity can be used to understand the signaling at the nuclear-level. Furthermore, this assay endpoint can be referred to as a primary readout, because this assay has produced multiple assay endpoints where this one serves a signaling function. To generalize the intended target to other relatable targets, this assay endpoint is annotated to the cell morphology intended target family, where the subfamily is organelle conformation.
Cells were treated with dimethyl sulfoxide (DMSO) as a solvent control at a final concentration of 0.5% v/v or with compounds in DMSO with a resulting final DMSO concentration of 0.5% v/v. Compound treatment was done at concentrations of 0.39, 0.78, 1.56, 3.12, 6.24, 12.5, 25, 50, 100, and 200 uM in duplicate on each plate. Cells were treated with compounds for 1, 24, or 72 hr. Carbonyl […] m-chloro-phenylhydrazone (CCCP) and taxol were used as positive controls for mitochondrial function and cytoskeletal stability, respectively; DMSO served as the negative control for this experiment. Cells were fixed by the direct addition of 50 uL formaldehyde in Hank's Balanced Salt Solution (HBSS) to a final concentration of 3.7%. After incubation in the fixation medium for 30 min at room temperature (293-298 K), cells were rinsed twice with HBSS and treated with cell permeabilization buffer (16 uL of 0.5% Triton X-100) for 10 min at room temperature (293-298 K) before labeling. For mitochondrial membrane potential and mitochondrial measurements, pre-fixed cells were incubated with 50 uL of MitoTracker Red CMXRos (Invitrogen) at a concentration of 250 nM for 30 min before fixation. In the remaining cases, post-fixed cells were labeled by incubation with a multiplexed mixture of primary antibodies in HBSS for 60 min at room temperature (293-298 K) to detect immunoreactivity of c-Jun (1:500), phospho-histone H3 (1:100), phospho-histone H2A.x (1:200), p53 (1:400), alpha-tubulin (1:200) and Hoechst 33342 (2 ug/mL). Cells were labeled for multiplexed imaging on two separate plates: a) Hoechst 33342, MitoTracker Red, phospho-histone H3, and alpha-tubulin, and b) Hoechst 33342, phospho-histone H2A.x, and c-Jun. A final rinse with HBSS (50 uL) was performed before analysis. The primary and secondary antibodies for the proteins were phospho-histone H3 (rabbit anti-phospho-histone H3 and FITC-donkey anti-rabbit IgG), phospho-histone H2A.x (mouse anti-phospho-histone H2A.x and FITC-donkey anti-mouse IgG), c-Jun (rabbit anti-phospho-c-Jun and Cy3-donkey anti-rabbit IgG), p53 (sheep anti-p53 and Cy5-donkey anti-sheep IgG), alpha-tubulin (mouse anti-alpha-tubulin and Cy5-donkey anti-mouse IgG). These antibodies are available as the CellCiphr HepG2 assay kit (Millipore).Digital images of each well were captured using a Cellomics ArrayScan VTI (Thermo Scientific Cellomics) (0.8 NA objective, 0.63x optical coupler, and XF-93 filter set) at 20x magnification. The images were acquired using the autofocus feature of the ArrayScan instrument, which entails the following steps. First, the camera focuses on channel 1 (Hoechst 33342), where nuclei are identified. Second, a Z offset of 1 um is used for capturing mitochondria (MitoTracker Red). […]
With Nc1c(Cl)cc([N+](=O)[O-])cc1Cl the outcome was “inactive”.
For CCOP(=S)(OCC)Oc1ccc([N+](=O)[O-])cc1, the outcome was “inactive”.
With CN(C)C(=O)Nc1cccc(C(F)(F)F)c1 the outcome was “inactive”.
In the case of CCOP(=O)(NC(C)C)Oc1ccc(SC)c(C)c1 (stereo not given), the outcome is reported as “inactive”.
In the case of O=[N+]([O-])c1cc(C(F)(F)F)c(Cl)c([N+](=O)[O-])c1Nc1ncc(C(F)(F)F)cc1Cl, the outcome is reported as “inactive”.
In the case of CCCOc1nn(C(=O)NS(=O)(=O)c2ccccc2C(=O)OC)c(=O)n1C, the outcome is reported as “inactive”.
With Cc1ccn2nc(S(=O)(=O)Nc3c(F)cccc3F)nc2n1 the outcome was “inactive”.
With Cc1cc(C2CC2)nc(Nc2ccccc2)n1 the outcome was “inactive”.
In the case of CC(C)[C@H](C(=O)O[C@H](C#N)c1cccc(Oc2ccccc2)c1)c1ccc(Cl)cc1, the outcome is reported as “inactive”.
For CCCSP(=O)(OCC)Oc1ccc(Br)cc1Cl (stereo not given), the outcome was “inactive”.
In the case of CSc1nnc(C(C)(C)C)c(=O)n1N, the outcome is reported as “inactive”.
With CC(C)N(C(=O)SCC(Cl)=C(Cl)Cl)C(C)C the outcome was “inactive”.
With COP(=O)(NC(C)=O)SC (stereo not given) the outcome was “inactive”.
With CN(C)[C@@H]1C(=O)C(C(N)=O)=C(O)[C@@]2(O)C(=O)C3=C(O)c4c(O)cccc4[C@@](C)(O)[C@H]3[C@H](O)[C@@H]12 the outcome was “inactive”.
With CCOC(=O)CC(SP(=O)(OC)OC)C(=O)OCC (stereo not given) the outcome was “inactive”.
In the case of Cc1nn(-c2cc(NS(C)(=O)=O)c(Cl)cc2Cl)c(=O)n1C(F)F, the outcome is reported as “inactive”.
For CC1(C(=O)Nc2ccc(O)c(Cl)c2Cl)CCCCC1, the outcome was “inactive”.
For CCOP(=S)(OCC)Oc1ccc2c(C)c(Cl)c(=O)oc2c1, the outcome was “inactive”.
With O=C(O)c1cc(Oc2ccc(C(F)(F)F)cc2Cl)ccc1[N+](=O)[O-] the outcome was “inactive”.
With CSC1=N[C@@](C)(c2ccccc2)C(=O)N1Nc1ccccc1 the outcome was “inactive”.
In the case of CCC(=O)Nc1ccc(Cl)c(Cl)c1, the outcome is reported as “inactive”.
In the case of CCc1cccc(CC)c1N(COC)C(=O)CCl, the outcome is reported as “inactive”.
With CC(C1CC1)C(O)(Cn1cncn1)c1ccc(Cl)cc1 (stereo not given) the outcome was “inactive”.
For COc1cccc(C(=O)NN(C(=O)c2cc(C)cc(C)c2)C(C)(C)C)c1C, the outcome was “inactive”.
For S=C1NCCN1, the outcome was “inactive”.
In the case of CCOP(=O)(SC(C)CC)N1CCSC1=O (stereo not given), the outcome is reported as “inactive”.
For CC1=NNC(=O)N(/N=C/c2cccnc2)C1, the outcome was “inactive”.
In the case of CCOP(=O)(OCC)Oc1cc(C)nc(C(C)C)n1, the outcome is reported as “inactive”.
For CCOP(=S)(OCC)OC(Cl)C(Cl)(Cl)Cl (stereo not given), the outcome was “inactive”.
For CCCCN(CC)c1c([N+](=O)[O-])cc(C(F)(F)F)cc1[N+](=O)[O-], the outcome was “inactive”.
For N#CSCSC#N, the outcome was “inactive”.
In the case of CC(C)=CC1C(C(=O)OCN2C(=O)C3=C(CCCC3)C2=O)C1(C)C (stereo not given), the outcome is reported as “inactive”.
For CCc1cnc(C2=NC(C)(C(C)C)C(=O)N2)c(C(=O)O)c1 (stereo not given), the outcome was “inactive”.
With CON=C(C(=O)OC)c1ccccc1CON=C(C)c1cccc(C(F)(F)F)c1 the outcome was “inactive”.
With CNC(=O)ON=C(C)SC the outcome was “inactive”.
With COc1ccc(C(=CC(=O)N2CCOCC2)c2ccc(Cl)cc2)cc1OC the outcome was “inactive”.
In the case of C[Si](Cn1cncn1)(c1ccc(F)cc1)c1ccc(F)cc1, the outcome is reported as “inactive”.
With O=c1ccc(=O)[nH][nH]1 the outcome was “inactive”.
With C#CC(C)(C)NC(=O)c1cc(Cl)cc(Cl)c1 the outcome was “inactive”.
With FC(F)C(F)(F)OCC(Cn1cncn1)c1ccc(Cl)cc1Cl (stereo not given) the outcome was “inactive”.
